Measurements as given in ChEMBL document CHEMBL4888484, “Replenishing the malaria drug discovery pipeline: Screening and hit evaluation of the MMV Hit Generation Library 1 (HGL1) against asexual blood stage Plasmodium falciparum ,using a nano luciferase reporter read-out” (2022).
The campaign covered roughly 150,000 compounds. About 540 (0.36%) showed an effect of 50% or more. The entries come from a sample that favours strong results as a whole.

The compounds below were run on Plasmodium falciparum (assay: Primary screen in NF54 nanoGlo assay, in single point, at 2uM, 72h; a lower Z score goes with more inhibition). Details: timepoint 72 hour.
Type: functional, Erythrocyte

Row | Structure (SMILES) | % Inhibition [%] | Z score
1 | Cc1cc(C(=O)NCc2ccncc2)c(=O)n(C)c1C | -11 | 1.52
2 | COC1CCCCC1NC(=O)Nc1cccc(-c2ncc(C)o2)c1 (configuration not stated) | -3 | 0.66
3 | COC(=O)c1ccccc1NC(=O)C[C@@H]1Nc2cccc3cccc(c23)NC1=O | -5 | 0.52
4 | COc1ccc2cc(-c3nc(CCN(C)C(=O)c4cccc(Cl)c4)no3)[nH]c2c1 | -9 | 1.75
5 | NS(=O)(=O)c1ccc(CCNc2nc(-c3ccccc3)nc3ccccc23)cc1 | 39 | 0.27
6 | COc1cccc(NC(=O)Nc2ccc3c(c2)CN(CCc2ccc(OC)c(OC)c2)C(=O)[C@H](C)O3)c1 | 0 | -0.08
7 | OCc1ccnc(-c2cc(O)cc(CC[C@H]3CCCCN3)c2)c1 | -3 | 0.48
8 | CC1CC(C)CN(C(=O)c2ccc3c(=O)n4c(nc3c2)CCCC4)C1 (configuration not stated) | -3 | 0.52
9 | O=C(NCCCc1ccccc1)c1ccc(CN2C(=O)CCn3nccc32)cc1 | 58 | -2.28
10 | Cc1ccc(NC(=O)N2CC[C@H](N3CCN(C)CC3)[C@H](CCC(=O)O)C2)c(C)c1 | 16 | -2.12
11 | CCC[C@H]1CN(C(=O)c2cccc3cn[nH]c23)CCN1CCOC | 4 | -0.6
12 | Cc1noc(C)c1CC(=O)N1CCCCCC1 | -23 | 2.1
13 | Cc1nccn1CCNC(=O)c1cc2cccc(Cl)c2n1C | -16 | 1.43
14 | CN(C(=O)C(C)(C)Nc1ncc(C(F)(F)F)cc1Cl)c1ccc(Cl)cc1 | 59 | -7.64
15 | Cn1nc(-c2nc(-c3cccc(F)c3)no2)c2c1CCN(C(=O)c1cccc(F)c1)C2 | -7 | 0.84
16 | COc1ccc(C2=C[C@@H](c3ccc(F)cc3)n3ncc(C(=O)Nc4ccc(C)cc4)c3N2)cc1 | 2 | -0.16
17 | CCn1ncc(C(CC(=O)c2ccccc2)CC(=O)c2ccccc2)c1C | -8 | 1.07
18 | OCCN(CCO)c1ccc(C(c2ccccc2Cl)c2ccc(N(CCO)CCO)cc2Cl)c(Cl)c1 | -9 | 1.44
19 | Cc1cc(C)cc(OC[C@@H](O)CNC(C)(C)CC(C)(C)C)c1 | -3 | 0.43
20 | O=C(Cc1ccccc1Cl)N1CC[C@H](Oc2ccc3ccccc3n2)C1 | -5 | 0.96
21 | O=C(Cn1nnc2ccccc21)c1ccccc1 | -12 | 1.78

Row | Structure (SMILES) | % Inhibition [%] | Z score
22 | CC(=O)c1ccc(NC(=O)c2cc3n(n2)CCCO3)cc1 | -7 | 1.13
23 | CC(C)Cc1cnc(NC(=O)N[C@@]2(C)CCOC2)s1 | 8 | -1.23
24 | CCCN(CCc1cccs1)C(=O)CCc1cscn1 | -14 | 1.18
25 | COc1ccc(S(=O)(=O)c2c(N)n(Cc3ccc(C)cc3)c3nc4ccccc4nc23)cc1 | -6 | 0.56
26 | CC(C)(C(=O)N[C@H]1CCN(Cc2cccnc2)C[C@@H]1O)N1CCOCC1 | -3 | 0.41
27 | Cc1cc([C@@H]2CCCCN2CCn2cc(Cl)cn2)no1 | -11 | 1.54
28 | C[C@H](N)c1ccc(Nc2ncc3cc(-c4ccncc4)ccc3n2)cc1 | 85 | -9.36
29 | CC(C)C(=O)N1CCc2ccc(OCc3nc(C(=O)N(C)Cc4ccccc4)cs3)cc2[C@@H]1c1ccccc1 | 1 | -0.07
30 | Cc1ccnc(Nc2ccc(N3CCNCC3)nn2)c1 | 56 | -6.55
31 | O=C(NCc1ccc(F)cc1)C1[C@@H]2C=C[C@@]3(CN(Cc4ccccc4Cl)C(=O)[C@H]13)O2 (some centres not stated) | -9 | 1.29
32 | Cc1cnccc1NCCNC1CCN(c2ccc3c(c2)CCC3)CC1 | 85 | -13.14
33 | Cc1ncsc1CCNC(=O)[C@H]1CCN(c2ccc(C(F)(F)F)cn2)C1 | -4 | 0.7
34 | Cc1nc2c(c(NC(=O)Cc3ccccc3)nn2C)c(C)c1Cl | -8 | 0.76
35 | Cc1ccc(CNC(=O)NCC(=O)N2CCC=C(F)C2)cc1 | 0 | 0.03
36 | CCCCc1ccc(-n2c(NS(=O)(=O)c3ccc(Cl)cc3)c(S(=O)(=O)c3ccc(C)cc3)c3nc4ccccc4nc32)cc1 | 4 | -0.41
37 | Cc1ccccc1OCC(=O)NS(C)(=O)=O | -1 | 0.11
38 | Cc1cc(-c2cc(O)cc(CC[C@H]3CCCCN3)c2)ccn1 | 84 | -8.44
39 | Cn1cncc1CCN1CCC[C@H](NC(=O)OC(C)(C)C)C1 | -12 | 1.84
40 | Cc1nc(C)c(CC(=O)N2CCN(c3ccccc3)CC2)c(=O)[nH]1 | -33 | 3.87
41 | CCN(C)C1(CNC(=O)c2ccc(-c3cc(F)ccc3O)cc2)CCCC1 | 55 | -0.99
42 | CCCCN1C(=O)c2ccccc2N2C(=O)CC[C@@]12C(=O)Nc1nccs1 | 25 | -2.95

Row | Structure (SMILES) | % Inhibition [%] | Z score
43 | O=C(CCc1ccccc1)N[C@H]1CC[C@H](Oc2ncc(F)cn2)CC1 | -10 | 1.77
44 | CC(C)n1cc(C(=O)N(CCOc2ccc(Cl)cc2)Cc2ccco2)cn1 | -9 | 1.28
45 | CCOc1ccc(NC(=O)Cc2c(O)nc3ccccc3c2O)cc1 | -9 | 1.39
46 | CC(C)c1cnc(NCCCC[C@H]2CCCO2)nc1 | 48 | 0.41
47 | CC(=O)Nc1ccc(C)cc1S(=O)(=O)N1CC=C(c2c(C)n(Cc3ccccc3C)c3ccccc23)CC1 | 92 | -8.31
48 | COC[C@H]1CCCN1S(=O)(=O)N1CCC(c2cc[nH]n2)CC1 | -7 | 0.81
49 | O=C(Nc1nncs1)c1occc1-c1ccccc1 | -6 | 0.51
50 | CCCc1c(C(=O)N2CCNc3ncccc32)cnn1C1CCCC1 | -7 | 1.14
51 | COc1cc(Cl)c(C)cc1NC(=O)c1cnn[nH]1 | -17 | 3.31
52 | O=C(N1CCCN(C2CCC2)CC1)C1(c2ccccc2)CCOCC1 | -14 | 2.36
53 | Oc1ccc2ncccc2c1[C@@H](Nc1ccccn1)c1cccc(Cl)c1 | 34 | -3.9
54 | CN1CCC(N2CCC(CN(Cc3ccncc3)Cc3c(F)cccc3Cl)CC2)CC1 | 98 | -9.12
55 | CCOCC1CCN(CCc2ccc3c(c2)CCO3)CC1 | -4 | 0.71
56 | COc1cc2ncc3c(-c4ccccc4)n[nH]c3c2cc1OC | 9 | -0.99
57 | N[C@H]1CCOc2ccc(Br)cc2C1=O | -8 | 1.05
58 | COc1ccc(N2C(=O)c3ccccc3[C@@H]2c2cn(C)c3ccccc23)cc1 | 7 | -0.85
59 | CN1CC[C@H](N(C)C(=O)c2ccc(-c3ccc4c(=O)[nH]ccc4c3)cc2)C1 | -4 | 0.47
60 | N[C@H]1C[C@H](c2cc(NCCCc3cccnc3)nc(C3CC3)n2)C1 | 71 | -7.09
61 | Cc1c(C(=O)O)nn(-c2ccc(F)cc2)c1Oc1ccc(NC(=O)CC(C)C)cc1S(=O)(=O)NCC(C)C | -16 | 1.93
62 | Cc1ccc(C)c(NC(=O)c2c(Oc3ccc(F)cc3)nc(C)c(Cl)c2C)c1 | -8 | 1.01
63 | O=S(=O)(c1ccc(Cl)s1)N1CCc2nc(-c3ccc(Cl)cc3)ncc2C1 | -11 | 1.78

Row | Structure (SMILES) | % Inhibition [%] | Z score
64 | CCNC(=O)N1CC[C@H](Oc2ccc3ccccc3n2)C1 | 57 | -3
65 | CCNc1nc(C)cc(Nc2ccc(NC(=O)c3cc(C)ccc3C)cc2)n1 | 97 | -9.09
66 | CC(C)CCn1nnnc1[C@]1(N(C)C)CCCN(C(=O)CN2CCOCC2)C1 | 2 | -0.27
67 | COc1ccc(CN2C(=O)c3cc(-c4ccc(OC)cc4)nn3C[C@@]2(C)C(=O)NCc2ccccc2)cc1 | 6 | -0.96
68 | C[C@@]1(C(=O)NC2CCCCCCC2)Cn2c(ccc2-c2ccccc2)C(=O)N1Cc1ccco1 | 7 | -0.83
69 | CC(C)ONC(=O)CCc1cccc(O)c1 | -11 | 1.21
70 | CC(C)(C)OC(=O)N1CC2CC(=O)CC1C2 (configuration not stated) | 3 | -0.39
71 | O=C(N[C@@H]1c2ccccc2OC[C@@H]1CO)[C@H](O)c1ccccc1 | -2 | 0.41
72 | C[C@H]1CCC[C@@H](NCCc2ccccc2)CCC/C=C/c2cc(O)cc(O)c2C(=O)O1 | 73 | -6.47
73 | COC(=O)c1ccc(C)c(OCc2cn3ccccc3c2C#N)c1 | -17 | 2.14
74 | Nc1c(S(=O)(=O)c2ccc(Cl)cc2)c2nc3ccccc3nc2n1Cc1ccc(Cl)cc1 | -9 | 0.81
75 | CC(=O)NC[C@H]1CN(c2ccnc(C(C)(C)C)n2)CCO1 | -12 | 1.4
76 | Cc1cc(NCc2c(C)noc2C)nc(C2CC2)n1 | -7 | 1.22
77 | COc1cc(CNCCCN2CCOCC2)ccc1OCc1ccc(Cl)cc1 | 50 | -4.4
78 | COc1ccc(-c2cc3n(n2)C[C@@](C)(C(=O)NCc2ccccc2)N(Cc2ccc4c(c2)OCO4)C3=O)cc1 | 52 | -8.23
79 | COc1cccc(C(=O)N2CCN(c3cccnc3)C(=O)C2)c1OC | 9 | -1.08
80 | CCCNS(=O)(=O)c1ccc(C(=O)N2C[C@H]3CC[C@@H](C2)N(C)C3)cc1 | -7 | 1.2
81 | Cc1ccc(N2CCC(NCCCn3cccn3)CC2)cc1Cl | -5 | 0.81
